Common to all, as to assay: NCI-60 one-dose screen, 48 h (100 = growth as untreated, 0 = no growth, -100 = all killed)
In one assay the test system is SK-MEL-2 melanoma. As to conditions: 10 µM.
The subject of the next assay is EKVX NSCLC. As to conditions: 10 µM.
Another assay deals with SN12C renal. As to conditions: 10 µM.
The test system of a further assay is UO-31 renal. As to conditions: 10 µM.
The test system of another assay is TK-10 renal. As to conditions: 10 µM unless noted.
Another assay concerns ACHN renal. As to conditions: 10 µM.
The test system of the next assay is CAKI-1 renal. As to conditions: 10 µM.
The test system of a further assay is CCRF-CEM leukemia. As to conditions: 10 µM.
A further assay concerns RPMI-8226 leukemia. As to conditions: 10 µM.
Another assay has as its system OVCAR-8 ovarian. As to conditions: 10 µM.
Another assay has as its system OVCAR-5 ovarian. As to conditions: 10 µM.
The test system of the next assay is OVCAR-4 ovarian. Conditions: 10 µM.
Another assay deals with SK-OV-3 ovarian. As to conditions: 10 µM.
The next assay has as its system IGROV1 ovarian. As to conditions: 10 µM.
The subject of another assay is OVCAR-3 ovarian. As to conditions: 10 µM.
The subject of a further assay is HS 578T breast. As to conditions: 10 µM.
The next assay deals with NCI/ADR-RES ovarian. Conditions: 10 µM.
The subject of another assay is A498 renal. As to conditions: 10 µM.
The subject of the next assay is MOLT-4 leukemia. Conditions: 10 µM.
A further assay relates to SR leukemia. Conditions: 10 µM.

From PubChem BioAssay (NCI) come the findings set out here.

SMILES strings stand for the structures. Compounds without any hit were thinned out: in the full panel of roughly 83,000, 20% have a hit.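 96-well plates, one dose, 48 hours. Percent growth reported; active if below 10.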 Values without a mark were called inactive. Activity calls are given as the source filed them.

Take `C#C[C@H]1CCCCCC1O` (stereo partly drawn): the growth is 101% in the assay with SK-MEL-2 melanoma; 104% with EKVX NSCLC; 101% in the assay on SN12C renal; 97.1% in the assay on UO-31 renal; 109% in the assay with TK-10 renal; 116% with ACHN renal. Further, the growth in the assay on CAKI-1 renal was 101%; with CCRF-CEM leukemia, 97.1%; in the assay on RPMI-8226 leukemia, 97.2%; in the assay with OVCAR-8 ovarian it was 111%; with OVCAR-5 ovarian, 115%; in the assay on OVCAR-4 ovarian, 120%. Also, the growth with SK-OV-3 ovarian was 110%; in the assay with IGROV1 ovarian, 107%; with OVCAR-3 ovarian, 113%; in the assay on HS 578T breast, 101%; in the assay with NCI/ADR-RES ovarian, 101%.
For `CCOc1ccc(Br)cc1/C=N\N=C\c1cc(Br)ccc1OCC`, the growth in the assay with SK-MEL-2 melanoma is 109%; with EKVX NSCLC, 107%; with SN12C renal, 102%; in the assay with UO-31 renal it was 88.8%; in the assay on TK-10 renal it was 111%; in the assay with ACHN renal, 104%. Further, the growth in the assay with A498 renal was 141%; in the assay with CCRF-CEM leukemia it was -3.92% (active); in the assay on MOLT-4 leukemia it was 102%; in the assay on SR leukemia it was 92.4%; in the assay with RPMI-8226 leukemia, 95.5%; in the assay with OVCAR-8 ovarian it was 95.6%. For the same compound, the growth with OVCAR-5 ovarian was 107%; in the assay on OVCAR-4 ovarian it was 113%; with SK-OV-3 ovarian, 117%; in the assay with IGROV1 ovarian, 103%; with OVCAR-3 ovarian, 96.8%; in the assay on HS 578T breast it was 143%. The growth in the assay on NCI/ADR-RES ovarian is 120%.
With `CCCCCCCCCCCCCCCCC1CC(=O)OC1=O` (stereo not drawn), the growth in the assay with SK-MEL-2 melanoma was 113%; in the assay with EKVX NSCLC it was 96.9%; with SN12C renal, 101%; in the assay with UO-31 renal, 93.5%; in the assay on TK-10 renal, 107%; in the assay with CAKI-1 renal it was 97.9%. Further, the growth in the assay on CCRF-CEM leukemia is 96.5%; with MOLT-4 leukemia, 118%; with SR leukemia, 99.3%; in the assay on RPMI-8226 leukemia it was 108%; with OVCAR-8 ovarian, 101%; in the assay with OVCAR-5 ovarian it was 102%. Moreover, the growth with OVCAR-4 ovarian was 108%; in the assay with SK-OV-3 ovarian, 106%; with IGROV1 ovarian it was 124%; in the assay on OVCAR-3 ovarian, 119%; in the assay on HS 578T breast it was 106%; with NCI/ADR-RES ovarian, 113%.
`NC(N)=Nc1cc2ccccc2c2ccccc12`: the growth in the assay with SK-MEL-2 melanoma was 108%; in the assay on EKVX NSCLC, 83.9%; in the assay on SN12C renal, 80.5%; with UO-31 renal it was 57%; with TK-10 renal it was 105%; in the assay on ACHN renal, 72.3%. Besides, the growth with A498 renal is 59.3%; in the assay with CCRF-CEM leukemia, 40.5%; with SR leukemia, 44.3%; in the assay on RPMI-8226 leukemia it was 33.5%; in the assay on OVCAR-8 ovarian it was 45.9%; in the assay with OVCAR-5 ovarian, 95.8%. The growth in the assay with OVCAR-4 ovarian is 74.4%; in the assay on IGROV1 ovarian it was 65.2%; in the assay with OVCAR-3 ovarian, 73.1%; in the assay with HS 578T breast it was 96.4%; in the assay on NCI/ADR-RES ovarian, 95.1%.
Turning to `C/C(=N/NC(N)=O)c1ccco1`, the growth was 108% with SK-MEL-2 melanoma; 100% in the assay on EKVX NSCLC; 110% in the assay with SN12C renal; 95.8% with UO-31 renal; 102% in the assay with ACHN renal; 102% in the assay on CAKI-1 renal. The growth in the assay with A498 renal was 111%; with CCRF-CEM leukemia it was 106%; in the assay on MOLT-4 leukemia, 89.9%; with SR leukemia it was 87.3%; in the assay on OVCAR-8 ovarian it was 106%; in the assay with OVCAR-5 ovarian it was 100%. In addition, the growth is 110% in the assay on OVCAR-4 ovarian; 84.1% with SK-OV-3 ovarian; 104% with IGROV1 ovarian; 104% in the assay on OVCAR-3 ovarian; 110% with HS 578T breast; 101% with NCI/ADR-RES ovarian.
`NC(=S)N/N=C/c1ccc(N)cc1`: the growth was 104% in the assay with SK-MEL-2 melanoma; 101% in the assay on EKVX NSCLC; 108% in the assay on SN12C renal; 91.6% with UO-31 renal; 108% in the assay on ACHN renal; 101% with CAKI-1 renal. Further, the growth in the assay on A498 renal is 91.2%; with CCRF-CEM leukemia, 87.2%; in the assay with MOLT-4 leukemia it was 77.7%; in the assay on SR leukemia, 98.6%; in the assay on RPMI-8226 leukemia, 98.8%; in the assay with OVCAR-8 ovarian, 102%. Moreover, the growth with OVCAR-5 ovarian was 108%; in the assay with OVCAR-4 ovarian it was 108%; with SK-OV-3 ovarian it was 100%; in the assay with IGROV1 ovarian, 103%; in the assay on OVCAR-3 ovarian, 103%; with HS 578T breast, 106%. The growth in the assay with NCI/ADR-RES ovarian was 102%.
For the compound `C/C(O)=C(\C=N\C(N)=S)C(=O)Nc1ccccc1`, the growth in the assay with SK-MEL-2 melanoma is 107%; in the assay on EKVX NSCLC it was 106%; in the assay with SN12C renal, 94.1%; in the assay on UO-31 renal it was 91.5%; in the assay on TK-10 renal it was 124%; in the assay on CAKI-1 renal, 97.8%. The growth in the assay on A498 renal is 98.6%; with MOLT-4 leukemia, 103%; in the assay with SR leukemia it was 91.7%; with OVCAR-8 ovarian, 99.7%; in the assay with OVCAR-5 ovarian it was 113%; in the assay with OVCAR-4 ovarian, 101%. The growth is 100% with SK-OV-3 ovarian, 103% in the assay with IGROV1 ovarian, 108% in the assay with OVCAR-3 ovarian and 110% in the assay with NCI/ADR-RES ovarian.
For the compound `COc1cccc(O)c1O`, the growth was 72.4% in the assay on SK-MEL-2 melanoma; 99.6% in the assay with EKVX NSCLC; 74.5% in the assay with SN12C renal; 70.3% in the assay on UO-31 renal; 91.2% with TK-10 renal; 73.2% in the assay with ACHN renal. Moreover, the growth with CCRF-CEM leukemia was 63.8%; with MOLT-4 leukemia it was 64.8%; in the assay with SR leukemia, 29.9%; in the assay with RPMI-8226 leukemia it was 89.2%; in the assay with OVCAR-8 ovarian it was 86.2%; with OVCAR-5 ovarian it was 101%. Besides, the growth was 96.3% with OVCAR-4 ovarian; 76.9% in the assay with SK-OV-3 ovarian; 96.4% with IGROV1 ovarian; 6.36% (active) in the assay on OVCAR-3 ovarian; 85.6% in the assay with NCI/ADR-RES ovarian.
For `O=C(/C=C/C(=O)c1ccccc1)c1ccccc1`, the growth in the assay on SK-MEL-2 melanoma is 119%; in the assay with EKVX NSCLC it was 102%; in the assay on SN12C renal, 108%; in the assay on UO-31 renal it was 97.6%; in the assay on TK-10 renal it was 86.9%; in the assay on CAKI-1 renal it was 94.9%. Besides, the growth is 85.2% in the assay on A498 renal; 37.9% in the assay on CCRF-CEM leukemia; 79.2% with MOLT-4 leukemia; 71.3% in the assay with SR leukemia; 80.8% with RPMI-8226 leukemia; 110% in the assay on OVCAR-8 ovarian. The growth in the assay on OVCAR-5 ovarian was 115%; in the assay with SK-OV-3 ovarian, 115%; in the assay on IGROV1 ovarian it was 113%; in the assay on OVCAR-3 ovarian it was 102%; in the assay on NCI/ADR-RES ovarian it was 114%.
